This is an account of results in PubChem BioAssay (NCATS).

Results filed as inconclusive are left out. Where a call stands in place of a potency, no number is given. Calls of active or inactive are those of the source. The call rests on the fitted dose curve; in most records, active means well fitted curve in the direction sought with a large enough effect; inconclusive means small, poorly fitted or top-dose-only effect, or another doubt; inactive means no such curve, though single readings can be large; an effect the other way counts as inactive or inconclusive.

For assay [1], the target named is Aldehyde dehydrogenase, mitochondrial (Homo sapiens) (UniProt P05091). Description: qHTS for Inhibitors of the Aldehyde Dehydrogenase Family (ALDH2) Primary screen (AID 2061308). Further: nearly all actives have a fitted effect of over 55% in size. Particulars: ALDH2 enzyme inhibition qHTS, 1536-well; series mostly up to 56 µM. Background: qHTS replaces the single test concentration by a dilution series.
For assay [2], the target named is Retinaldehyde dehydrogenase 3 (Homo sapiens) (UniProt P47895). Briefly: qHTS for Inhibitors of the Aldehyde Dehydrogenase Family (ALDH1A3) Primary screen (AID 2061315). Particulars: ALDH inhibition qHTS; series mostly up to 56 µM.

For the compound `COc1cc(-c2csc(N3CCC(C(N)=O)CC3)n2)cc(OC)c1OC`, the Potency result in assay [1] and in assay [2] was “inactive” throughout.
Consider `O=C(CNC(=O)C1CCCCC1)OC(C(=O)Nc1cc(C(F)(F)F)ccc1Cl)c1ccccc1` (stereo not given), for which the Potency result in assay [1] and in assay [2] was “inactive” each time.
Consider `Cc1cc(-c2nnc3n2CCCCC3)c(C)n1-c1cccc(C(F)(F)F)c1`, for which the Potency entry in assay [1] and in assay [2] was “inactive” each time.
Turning to `C[C@H]1CC[C@@]2(OC1)O[C@H]1CC3[C@@H]4CC[C@@H]5C[C@@H](O[C@@H]6O[C@H](CO)[C@@H](O[C@@H]7O[C@H](CO[C@@H]8OC[C@@H](O)[C@H](O)[C@H]8O)[C@@H](O[C@@H]8O[C@H](CO)[C@H](O)[C@H](O)[C@H]8O)[C@H](O)[C@H]7O)[C@H](O)[C@H]6O)CC[C@]5(C)C4CC[C@]3(C)[C@H]1[C@@H]2C` (stereo not given in full), the Potency entry in assay [1] and in assay [2] was “inactive” throughout.
Turning to `C#CCOc1cc(C2=Nn3c(nnc3-c3cccc(OCC(C)=O)c3)SC2)ccc1OC`, the Potency result in assay [1] and in assay [2] was “inactive” throughout.
Consider `CN(Cc1ccco1)c1ncnc2ccc(-c3ccc4c(ccn4C)c3)cc12`, for which the Potency entry in assay [1] and in assay [2] was “inactive” in each case.
For `CC(C)CCCCC(=O)N[C@@H](CO)C(=O)N[C@@H](CC(C)C)C(=O)[C@@]1(CO)CO1`, the Potency entry in assay [1] and in assay [2] was “inactive” each time.
Consider `COc1cc(O)c(C(CC(=O)N2CCC(c3ccccc3)CC2)c2ccc(C)cc2)c(OC)c1` (stereo not given), for which the Potency result in assay [1] and in assay [2] was “inactive” throughout.
On to `C=C1C[C@]23C[C@@]1(O)CC[C@H]2[C@@]12C=C[C@H](O)[C@@](C)(C(=O)O1)[C@H]2[C@@H]3C(=O)O`, for which the Potency entry in assay [1] and in assay [2] was “inactive” in each case.
As to `O=[S+]([O-])(c1ccc2c(c1)OCCO2)N1CCN([S+](=O)([O-])c2c(F)cc(F)cc2Br)CC1`, the Potency result in assay [1] and in assay [2] was “inactive” each time.
